Numbering of substitutions follows the chain as printed.
What was measured:
Assay in all cases: yeast three-hybrid, YBZ-1, SC-Leu-His + 0.5 mM 3-AT, 4 days
Conditions in all cases: tags: N-Gal4 AD-HA kept; label: inside an RPR1-promoter hybrid RNA with tandem MS2 sites; ssRNA
[1] = molecular target: PUM1 PUF domain R3-LSS (Homo sapiens, UniProt Q14671 828-1176, C935L;R936S;Q939S)
In short: (§1)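 Matching RNA elements and Pumilio-1 PUF domain libraries, randomized at the three base-contacting residues of every repeat, were co-expressed from a centromeric plasmid in strain YBZ-1 (LexA–MS2 coat fusion, HIS3 reporter). The repeat regions were PCR-amplified and Illumina-sequenced from cells grown four days on SC-Leu (input) or SC-Leu-His + 0.5 mM 3-AT (selection). The interaction score is the log change in variant frequency from input to selection. It is computed in log2, with a pseudocount of 1 for absent variants.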

[2] = molecular target: PUM1 PUF domain R3-TRV (Homo sapiens, UniProt Q14671 828-1176, C935T;Q939V)
In short: as §1

[3] = molecular target: PUM1 PUF domain R3-QRI (Homo sapiens, UniProt Q14671 828-1176, C935Q;Q939I)
In short: as §1

[4] = molecular target: PUM1 PUF domain R1-CRR (Homo sapiens, UniProt Q14671 828-1176, S863C;Q867R)
In short: as §1

[5] = molecular target: T1, PUM1 PUF domain R6-TRE (Homo sapiens, UniProt Q14671 828-1176, N1043T;Y1044R;Q1047E)
T1 sequence: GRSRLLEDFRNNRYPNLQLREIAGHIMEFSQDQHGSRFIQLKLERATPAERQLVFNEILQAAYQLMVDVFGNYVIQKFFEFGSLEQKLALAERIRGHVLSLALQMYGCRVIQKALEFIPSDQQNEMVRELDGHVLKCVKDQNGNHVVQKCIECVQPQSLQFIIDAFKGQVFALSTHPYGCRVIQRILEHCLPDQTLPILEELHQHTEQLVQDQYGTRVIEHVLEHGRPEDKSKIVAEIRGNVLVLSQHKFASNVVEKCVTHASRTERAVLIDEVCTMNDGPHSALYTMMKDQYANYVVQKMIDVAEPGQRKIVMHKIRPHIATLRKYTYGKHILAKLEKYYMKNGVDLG
In short: as §1

[6] = molecular target: PUM1 PUF domain R4-TPA (Homo sapiens, UniProt Q14671 828-1176, N971T;H972P;Q975A)
In short: as §1

[7] = molecular target: PUM1 PUF domain R4-SQS (Homo sapiens, UniProt Q14671 828-1176, N971S;H972Q;Q975S)
In short: as §1

[8] = molecular target: PUM1 PUF domain R5-CRR (Homo sapiens, UniProt Q14671 828-1176, Q1011R)
In short: as §1

[9] = molecular target: PUM1 PUF domain R8-QWF (Homo sapiens, UniProt Q14671 828-1176, N1122Q;Y1123W;Q1126F)
In short: as §1

[10] = molecular target: PUM1 PUF domain R8-KFM (Homo sapiens, UniProt Q14671 828-1176, N1122K;Y1123F;Q1126M)
In short: as §1

[11] = molecular target: PUM1 PUF domain R4-QPC (Homo sapiens, UniProt Q14671 828-1176, N971Q;H972P;Q975C)
In short: as §1

[12] = molecular target: PUM1 PUF domain R8-RFA (Homo sapiens, UniProt Q14671 828-1176, N1122R;Y1123F;Q1126A)
In short: as §1

[13] = molecular target: T2, PUM1 PUF domain R6-FYK (Homo sapiens, UniProt Q14671 828-1176, N1043F;Q1047K)
T2 sequence: T1 sequence with T216F, R217Y, E220K
In short: as §1

[14] = molecular target: PUM1 PUF domain R5-RGN (Homo sapiens, UniProt Q14671 828-1176, C1007R;R1008G;Q1011N)
In short: as §1

[15] = molecular target: PUM1 PUF domain R3-SRW (Homo sapiens, UniProt Q14671 828-1176, C935S;Q939W)
In short: as §1

[16] = molecular target: PUM1 PUF domain R7-ISR (Homo sapiens, UniProt Q14671 828-1176, S1079I;N1080S;E1083R)
In short: as §1

[17] = molecular target: PUM1 PUF domain R7-MSG (Homo sapiens, UniProt Q14671 828-1176, S1079M;N1080S;E1083G)
In short: as §1

[18] = molecular target: PUM1 PUF domain R1-NCS (Homo sapiens, UniProt Q14671 828-1176, S863N;R864C;Q867S)
In short: as §1

[19] = molecular target: PUM1 PUF domain R5-RSS (Homo sapiens, UniProt Q14671 828-1176, C1007R;R1008S;Q1011S)
In short: as §1

[20] = molecular target: PUM1 PUF domain R5-KNS (Homo sapiens, UniProt Q14671 828-1176, C1007K;R1008N;Q1011S)
In short: as §1

PUM1 PUF domain R4-TPA, sequence (Q14671 828-1176 N971T/H972P/Q975A): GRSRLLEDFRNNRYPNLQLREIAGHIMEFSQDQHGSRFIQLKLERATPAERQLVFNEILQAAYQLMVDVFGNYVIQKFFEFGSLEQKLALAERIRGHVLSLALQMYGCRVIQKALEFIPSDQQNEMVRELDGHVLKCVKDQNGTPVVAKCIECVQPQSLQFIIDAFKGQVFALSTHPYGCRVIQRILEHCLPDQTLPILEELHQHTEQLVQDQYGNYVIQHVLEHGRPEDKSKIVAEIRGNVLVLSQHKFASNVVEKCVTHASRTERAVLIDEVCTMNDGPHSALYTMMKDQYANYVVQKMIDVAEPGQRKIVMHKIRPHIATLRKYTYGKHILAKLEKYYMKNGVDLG

**Q.** Which results are given for “GGCUAGAACUAGUGGAUCCCCCGGCGCCCGGCGGCUCGAGCCCGGGUAAGUGUAAGUAGUCUGCAUGCCGCCGGGCGCCAUGCCUGCAGGUCGACUCUAGAAAACAUG”?
**A.** binding signal [1]: 5.06 log2 enrichment (interaction score); binding signal [2]: 1.18 log2 enrichment (interaction score); binding signal [3]: 3.99 log2 enrichment (interaction score)

**Q.** How did the binding signal [4] turn out when “GGCUAGAACUAGUGGAUCCCCCGGCGCCCGGCGGCUCGAGCCCGGGUAAGUGUAAAUCGUCUGCAUGCCGCCGGGCGCCAUGCCUGCAGGUCGACUCUAGAAAACAUG” was run?
**A.** Its binding signal is 2.5 log2 enrichment (interaction score).

**Q.** With “GGCUAGAACUAGUGGAUCCCCCGGCGCCCGGCGGCUCGAGCCCGGGUAAGUGGAAAUAGUCUGCAUGCCGCCGGGCGCCAUGCCUGCAGGUCGACUCUAGAAAACAUG” as the sequence, how does the binding signal [5] read?
**A.** Its binding signal is 5.05 log2 enrichment (interaction score).

**Q.** “GGCUAGAACUAGUGGAUCCCCCGGCGCCCGGCGGCUCGAGCCCGGGUAAGUGUAAAUAGUCUGCAUGCCGCCGGGCGCCAUGCCUGCAGGUCGACUCUAGAAAACAUG” was tested. Which binding signal [6] did it give?
**A.** The binding signal was 3.35 log2 enrichment (interaction score).

**Q.** What about the binding signal [7] of the same sequence?
**A.** Its binding signal is 2.72 log2 enrichment (interaction score).

**Q.** What about the binding signal [8] of the same sequence?
**A.** Its binding signal is 2.75 log2 enrichment (interaction score).

**Q.** And the binding signal [9]?
**A.** Its binding signal is 2.1 log2 enrichment (interaction score).

**Q.** And the binding signal [10]?
**A.** The binding signal was 2.58 log2 enrichment (interaction score).

**Q.** What about the binding signal [11] of the same sequence?
**A.** The binding signal was 0.51 log2 enrichment (interaction score).

**Q.** What about the binding signal [2] of the same sequence?
**A.** The binding signal was 2.47 log2 enrichment (interaction score).

**Q.** And the binding signal [12]?
**A.** The binding signal was 5.72 log2 enrichment (interaction score).

**Q.** And the binding signal [13]?
**A.** The binding signal was 5.82 log2 enrichment (interaction score).

**Q.** What about the binding signal [14] of the same sequence?
**A.** The binding signal was 0.69 log2 enrichment (interaction score).

**Q.** What about the binding signal [15] of the same sequence?
**A.** Its binding signal is 2.61 log2 enrichment (interaction score).

**Q.** “GGCUAGAACUAGUGGAUCCCCCGGCGCCCGGCGGCUCGAGCCCGGGUAAGUUUAAAUAGUCUGCAUGCCGCCGGGCGCCAUGCCUGCAGGUCGACUCUAGAAAACAUG” was tested. Which binding signal [16] did it give?
**A.** Its binding signal is 5.98 log2 enrichment (interaction score).

**Q.** What about the binding signal [17] of the same sequence?
**A.** Its binding signal is 3.37 log2 enrichment (interaction score).

**Q.** What does the source list for “GGCUAGAACUAGUGGAUCCCCCGGCGCCCGGCGGCUCGAGCCCGGGUAAGUGUAAAUUGUCUGCAUGCCGCCGGGCGCCAUGCCUGCAGGUCGACUCUAGAAAACAUG”?
**A.** binding signal [18]: 3.38 log2 enrichment (interaction score); binding signal [4]: 0.67 log2 enrichment (interaction score)

**Q.** Which binding signal [19] does the source give for “GGCUAGAACUAGUGGAUCCCCCGGCGCCCGGCGGCUCGAGCCCGGGUAAGUGUUAAUAGUCUGCAUGCCGCCGGGCGCCAUGCCUGCAGGUCGACUCUAGAAAACAUG” here?
**A.** The binding signal was 2.86 log2 enrichment (interaction score).

**Q.** And the binding signal [14]?
**A.** Its binding signal is 2.27 log2 enrichment (interaction score).

**Q.** “GGCUAGAACUAGUGGAUCCCCCGGCGCCCGGCGGCUCGAGCCCGGGUAAGUGUAUAUAGUCUGCAUGCCGCCGGGCGCCAUGCCUGCAGGUCGACUCUAGAAAACAUG” was tested. Which binding signal [6] did it give?
**A.** The binding signal was 4.12 log2 enrichment (interaction score).

**Q.** And the binding signal [7]?
**A.** The binding signal was 0.2 log2 enrichment (interaction score).

**Q.** What about the binding signal [11] of the same sequence?
**A.** The binding signal was 2.52 log2 enrichment (interaction score).

**Q.** With “GGCUAGAACUAGUGGAUCCCCCGGCGCCCGGCGGCUCGAGCCCGGGUAAGUGUCAAUAGUCUGCAUGCCGCCGGGCGCCAUGCCUGCAGGUCGACUCUAGAAAACAUG” as the sequence, how does the binding signal [20] read?
**A.** Its binding signal is 4.54 log2 enrichment (interaction score).

**Q.** And the binding signal [8]?
**A.** Its binding signal is 4.63 log2 enrichment (interaction score).

**Q.** And the binding signal [19]?
**A.** The binding signal was 2.89 log2 enrichment (interaction score).

**Q.** For “GGCUAGAACUAGUGGAUCCCCCGGCGCCCGGCGGCUCGAGCCCGGGUAAGCGUAAAUAGUCUGCAUGCCGCCGGGCGCCAUGCCUGCAGGUCGACUCUAGAAAACAUG”, which binding signal [9] is on record?
**A.** The binding signal was 2.87 log2 enrichment (interaction score).

**Q.** And the binding signal [10]?
**A.** The binding signal was 2.54 log2 enrichment (interaction score).

**Q.** What about the binding signal [12] of the same sequence?
**A.** Its binding signal is 5.73 log2 enrichment (interaction score).

**Q.** “GGCUAGAACUAGUGGAUCCCCCGGCGCCCGGCGGCUCGAGCCCGGGUAAGUGUACAUAGUCUGCAUGCCGCCGGGCGCCAUGCCUGCAGGUCGACUCUAGAAAACAUG” was tested. Which binding signal [6] did it give?
**A.** The binding signal was 3.56 log2 enrichment (interaction score).

**Q.** What does the source list for “GGCUAGAACUAGUGGAUCCCCCGGCGCCCGGCGGCUCGAGCCCGGGUAAGUGUAAUUAGUCUGCAUGCCGCCGGGCGCCAUGCCUGCAGGUCGACUCUAGAAAACAUG”?
**A.** binding signal [1]: 3.25 log2 enrichment (interaction score); binding signal [2]: 2.79 log2 enrichment (interaction score)
